PubChem BioAssay (NCATS)
Inconclusive results are not listed. The source made the active and inactive calls. Calls follow the shape of the dose curve; as a rule, active = well fitted cell-killing curve with a large enough effect; inconclusive = small, poorly fitted or top-dose-only effect, or effect the other way; inactive = no such curve, though single readings can be large or run the other way.

Test: Quantitative High-Throughput drug screen in 47 multiple myeloma cell lines against the NCATS MIPE library collection: KMS12PE_JCRB cell viability assay (AID 1918972); also: nearly all actives have a fitted effect of over 30% in size
Settings: KMS12PE myeloma viability, CellTiter-Glo ATP, 48 h; series mostly up to 45.8 µM; viability: at the top concentration
Excerpt: PI: Beverly A. Mock Ph.D.
Laboratory of Cancer Biology and Genetics,
Center for Cancer Research, National Cancer Institute,
National Institute of Health, Bethesda, Maryland
Drug resistance and disease progression are common in multiple myeloma (MM) patients, underscoring the need for new therapeutic combinations. […] We hypothesized that effective combinations would reduce MYC expression and enhance p16 activity. […] These preclinical data identify potentially useful drug combinations for evaluation in drug-resistant MM and reveal potential mechanisms of combined drug sensitivity.
Described herein is the primary MIPE qHTS used to cherrypick compounds. Validated compounds were then further tested for potential synergistic activiy.
[1] Peat TJ, Gaikwad SM, Dubois W, Gyabaah-Kessie N, Zhang S, Gorjifard S, Phyo Z, Andres M, Hughitt VK, Simpson RM, Miller MA, Girvin AT, Taylor A, Williams D, D'Antonio N, Zhang Y, Rajagopalan A, Flietner E, Wilson K, Zhang X, Shinn P, Klumpp-Thomas C, McKnight C, Itkin Z, Chen L, Kazandijian D, Zhang J, Michalowski AM, Simmons JK, Keats J, Thomas CJ, Mock BA. Drug combinations identified by high-throughput screening promote cell cycle transition and upregulate Smad pathways in myeloma. Cancer Lett. 2023 Aug 1;568:216284. doi: 10.1016/j.canlet.2023.216284. Epub 2023 Jun 24. PMID: 37356470; PMCID: PMC10408729.
SEQUENCE No. (e.g., 1, 2, 3, etc.); […] (e.g., Cells, Incubation, Reagent, etc.); VALUE and DESCRIPTION.
1; Cells; 5 uL; white, solid bottom 1536-well Greiner assay plate.
2; Compounds; 23 nL; Kalypsis pin tool (Wako USA) equipped with a 1536-well pin head to transfer to the assay plates.
3; Incubation; 48 hours; 37C incubation.
4; Reagent;5uL; CellTiter Glo (Promega).
5; Detector; 425V; Luminescence; Viewlux PerkinElmer.
NOTES (numbers refer to Sequence numbers above)
1. The cell-based screening methods employed in this study were like those previously published. Briefly, the corresponding myeloma cell lines were screened in 1,536-well plates with 500 cells, 5-uL per well for inhibition of cell viability (assessed by measuring ATP levels with CellTiterGlo).
2. NCATS MIPE 4.0 library of approved and investigational drugs were added using the Kalypsis pin tool. Wells treated with DMSO only for 100% viability and media only wells for 0% viability were used as controls.
3. The assay plates were covered and incubated for 48 hours in a 37C, 5% CO2 incubator with controlled humidity.
4. After 48 hours, CellTilter-GloTM luminescent substrate mix (Promega) reagent was added to the assay plate and plates we incubated for 5 min at room temperature.
5. Signal was measured as median relative luminescence units on a ViewLux (PerkinElmer) multiplate reader.
[1] Heske CM, Davis MI, Baumgart JT, Wilson K, Gormally MV, Chen L, Zhang X, Ceribelli M, Duveau DY, Guha R, Ferrer M, Arnaldez FI, Ji J, Tran HL, Zhang Y, Mendoza A, Helman LJ, Thomas CJ. Matrix Screen Identifies Synergistic Combination of PARP Inhibitors and Nicotinamide Phosphoribosyltransferase (NAMPT) Inhibitors in Ewing Sarcoma. Clin Cancer Res. 2017 Dec 1;23(23):7301-7311. doi: 10.1158/1078-0432.CCR-17-1121. Epub 2017 Sep 12. PMID: 28899971; PMCID: PMC6636827.
Potency is read from the fitted curve at half-maximal effect.

Row | SMILES | Potency | viability
1 | COCCOc1nc(-c2ccc(Cl)c(Cl)c2)n(-c2ccc(NC(=O)CCl)cc2)n1 | 14.8 µM (active) | –
2 | CC#CCn1c(N2CCC[C@@H](N)C2)nc2c1c(=O)n(Cc1nc(C)c3ccccc3n1)c(=O)n2C | – | 110% (inactive)
3 | O=C(O)c1ccc(-c2c[nH]c3ncc(-c4ccccc4)cc23)cc1C1CCCC1 | – | 112% (inactive)
4 | O=C1C(Cl)=C(NCCN2CCOCC2)C(=O)c2ncccc21 | 3.32 µM (active) | –
5 | CC1CCC(C(=O)N(c2cc(C#CC(C)(C)C)sc2C(=O)O)C2CCC(O)CC2)CC1 (stereo not given) | – | 87.4% (inactive)
6 | O=C(O)[C@H]1O[C@H](Oc2cc3oc(-c4ccccc4)cc(=O)c3c(O)c2O)[C@H](O)[C@@H](O)[C@H]1O | – | 128% (inactive)
7 | COc1ccc(-c2coc3cc(O)ccc3c2=O)cc1 | – | 99.6% (inactive)
8 | CC(=O)N(C)C1(c2ccccc2)CCN(CCC[C@]2(c3ccc(Cl)c(Cl)c3)CCCN(C(=O)c3ccccc3)C2)CC1 | 7.43 µM (active) | –
9 | Cc1ccc([C@@H]2O[C@H](CO)[C@@H](O)[C@H](O)[C@@H]2O)cc1Cc1ccc(-c2ccc(F)cc2)s1 | 20.9 µM (active) | –
10 | O=C1NC(=O)C(=Cc2ccc3nccnc3c2)S1 | 1.15 µM (active) | –
11 | COc1ccc(-c2cc(=O)c3c(O)cc(O)cc3o2)cc1O | 5.9 µM (active) | –
12 | O=C(O)c1cc(O)c2c(c1)C(=O)c1cccc(O)c1C2=O | – | 83.9% [at 92.2 µM] (inactive)
13 | Cc1nc(N)sc1-c1ccnc(Nc2ccc(N3CCOCC3)cc2)n1 | 2.64 µM (active) | –
14 | Cc1ccc(C(=O)Nc2cccc(C(F)(F)F)c2)cc1Nc1nc(-c2cccnc2)nc2c1cnn2C | – | 70.4% (inactive)
15 | CC(C)(Cc1ccc2ccccc2c1)NC[C@@H](O)COc1cccc(Cl)c1C#N | – | 112% (inactive)
16 | O=C(N[C@@H](c1ccccc1)[C@@H]1CCCCN1)c1cccc(C(F)(F)F)c1Cl | 23.5 µM (active) | –
17 | O=c1c(-c2ccc(O)cc2)coc2cc(O[C@@H]3O[C@H](CO)[C@H](O)[C@H](O)[C@H]3O)ccc12 | – | 123% (inactive)
18 | Cc1[nH]c(C=C2C(=O)Nc3ccc(S(=O)(=O)Cc4c(Cl)cccc4Cl)cc32)c(C)c1C(=O)N1CCC[C@H]1CN1CCCC1 | 2.64 µM (active) | –
19 | CC1(C)CCC(CN2CCN(c3ccc(C(=O)NS(=O)(=O)c4ccc(NCC5CCOCC5)c([N+](=O)[O-])c4)c(Oc4cnc5[nH]ccc5c4)c3)CC2)=C(c2ccc(Cl)cc2)C1 | 0.0833 µM (active) | –
20 | NS(=O)(=O)c1ccc(NC2=CC(=O)c3ccccc3C2=O)cc1 | 0.526 µM (active) | –

Row | SMILES | Potency | viability
21 | CC1(C)CCC[C@@]2(C)[C@@H]1CC[C@@]1(C)OC(=O)C[C@H]21 | 14.8 µM (active) | –
22 | COc1ccc2c(Oc3ccc(NC(=O)c4c(C)n(CC(C)(C)O)n(-c5ccccc5)c4=O)cc3F)ccnc2c1 | 26.4 µM (active) | –
23 | O=c1[nH]cnc2c1ncn2[C@H]1CC[C@@H](CO)O1 | – | 138% (inactive)
24 | O=C(CCN1CCN(C(=O)OCc2cc(Cl)cc(Cl)c2)CC1)c1ccc2[nH]c(=O)oc2c1 | – | 130% (inactive)
25 | CCC(=O)NC[C@H](Cc1ccc(OCCc2nc(-c3ccccc3)oc2C)cc1)NC(C)=CC(=O)c1ccc(C(F)(F)F)cc1 | 7.43 µM (active) | –
26 | CCC(=O)O[C@]1(C(=O)CO)CC[C@H]2[C@@H]3CCC4=CC(=O)CC[C@]4(C)[C@@H]3CC[C@@]21C | – | 95.8% (inactive)
27 | N#CC1(c2ccc(NC(=O)c3cccnc3NCc3ccncc3)cc2)CCCC1 | 0.469 µM (active) | –
28 | Clc1ccc(COC(Cn2ccnc2)c2ccc(Cl)cc2Cl)cc1 (stereo not given) | 23.5 µM (active) | –
29 | CCn1c(C(=O)N(C2CC2)C2CC2)cc2c3c(ncn3C)c(Nc3cc(C)n(C)n3)nc21 | 11.8 µM (active) | –
30 | c1cc(-c2sc(-c3ccncc3)c(-c3ccncc3)c2-c2ccncc2)ccn1 | 2.96 µM (active) | –
31 | CC(C)C(=O)Nc1ncc(-c2cc(C(F)F)nn2-c2c(Cl)cccc2Cl)s1 | 16.6 µM (active) | –
32 | O=c1cc(-c2cccc3c2Sc2ccccc2S3)oc(N2CCOCC2)c1 | 16.6 µM (active) | –
33 | O=c1c(O)c(-c2ccc(O)cc2)oc2cc(O)cc(O)c12 | 16.6 µM (active) | –
34 | NC1=N[C@@]2(c3cc(NC(=O)c4ccc(F)cn4)ccc3F)COC[C@@H]2CS1 | 1.05 µM (active) | –
35 | CNC(=O)c1ccccc1Sc1ccc2c(C=Cc3ccccn3)n[nH]c2c1 | 1.66 µM (active) | –
36 | CC(=O)O[C@]1(C(C)=O)CC[C@@H]2[C@@H]3C[C@H](C)C4=CC(=O)CC[C@]4(C)[C@H]3CC[C@@]21C | – | 100% (inactive)
37 | O=C(NC1CCOCC1)c1ccc(-c2cc(-c3cn[nH]c3-c3ccccn3)ccn2)cc1 | – | 105% (inactive)
38 | O=C(Nc1cc(Cl)cc2c1[nH]c1cnccc12)c1cccnc1 | – | 89.5% (inactive)
39 | NC(=O)c1ccc2nc(-c3ccc(Oc4ccc(Cl)cc4)cc3)[nH]c2c1 | 9.35 µM (active) | –
40 | CC(C)(C)OC(=O)N[C@H]1CCCCCC=C[C@@H]2C[C@@]2(C(=O)NS(=O)(=O)C2CC2)NC(=O)[C@@H]2C[C@@H](OC(=O)N3Cc4cccc(F)c4C3)CN2C1=O | 13.2 µM (active) | –
